High-throughput results as filed in PubChem BioAssay.
A selection: hits, their analogues and other compounds. The true share with any hit is near 2.9%.
LDHA block: qHTS assay for inhibitors of human lactate dehydrogenase; purified LDHA, NADH/diaphorase-resazurin fluorescence; active compounds read low; activity change, % (values are at about 110 or 230 µM); AID 1347041, 2019; 480,000 compounds, 0.15% hits; in the data active means activity change below about -30%; inconclusive means mostly about -25% to -30%;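 further: plate controls were DMSO wells for no effect and wells without enzyme for full effect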
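Human LDH5 (2 nM) was incubated with 0.06 mM NADH and 0.2 mM pyruvate for 5 min at room temperature in Tris pH 7.4. Remaining NADH was coupled through diaphorase/resazurin, and resorufin fluorescence was read at 0 and 20 min.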
ClpP mod: qHTS Assay for Activators of ClpP; ATP-dependent Clp protease proteolytic subunit (Bacillus subtilis (strain 168)), P80244; purified B. subtilis ClpP, FRET peptide cleavage, 20 min; Potency, µM (highest dose often 57.5 µM), for inactives: at the highest dose activity change, negative = active; 340,000 compounds, 1.9% hits; AID 651965, 2013; active means well fitted falling curve with a large enough effect; inconclusive means small, poorly fitted or top-dose-only effect; inactive means no such curve, though single readings can be large or run the other way; further: potency means the concentration at half of the fitted maximal effect; the source files actives as falling curves though it sought activators and does not explain the sign; nearly all actives have a fitted effect of over 65% in size
Target sequence (P80244 whole entry, looked up): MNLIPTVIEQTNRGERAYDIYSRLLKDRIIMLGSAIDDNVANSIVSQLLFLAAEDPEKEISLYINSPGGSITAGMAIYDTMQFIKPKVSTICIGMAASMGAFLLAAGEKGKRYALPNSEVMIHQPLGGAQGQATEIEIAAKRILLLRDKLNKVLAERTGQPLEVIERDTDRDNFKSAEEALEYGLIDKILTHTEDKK
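Buffer: 100 mM Tris/HCl pH8, 100 mM KCl, 0.05% low protease BSA, 2.5% glycerol, 0.01% Tween-20. ClpP 10 microg/mL final; 20 min RT; delta FRET normalized to ADEP and DMSO controls.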
GLP1R ag: qHTS of GLP-1 Receptor Agonists; Glucagon-like peptide 1 receptor (Homo sapiens), P43220; Potency, µM (top dose mostly 45.6 µM), without a hit: at the highest dose activation, usual class: activators; HEK293 GLP-1R CRE-luciferase, luminescence, 4-6 h; cells express a hypersensitive GLP-1R form; 380,000 compounds, 0.007% hits; further: potency means the concentration at half of the fitted maximal effect; % of control where 0% means no effect
Target sequence (P43220 whole entry, looked up): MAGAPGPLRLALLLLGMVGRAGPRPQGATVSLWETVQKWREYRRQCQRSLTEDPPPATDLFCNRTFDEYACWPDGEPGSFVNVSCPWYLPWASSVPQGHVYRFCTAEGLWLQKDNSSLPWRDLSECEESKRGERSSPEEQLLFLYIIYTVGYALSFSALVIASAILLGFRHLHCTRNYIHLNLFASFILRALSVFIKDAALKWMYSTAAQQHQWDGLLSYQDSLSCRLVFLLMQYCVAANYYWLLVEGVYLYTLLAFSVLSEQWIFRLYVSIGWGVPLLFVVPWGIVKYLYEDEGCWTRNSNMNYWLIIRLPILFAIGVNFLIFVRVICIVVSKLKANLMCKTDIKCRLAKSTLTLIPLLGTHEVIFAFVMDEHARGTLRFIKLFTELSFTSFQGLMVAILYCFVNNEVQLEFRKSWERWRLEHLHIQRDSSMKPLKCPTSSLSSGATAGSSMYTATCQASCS
GLP1R inv ag: qHTS of GLP-1 Receptor Inverse Agonists (Inhibition Mode) | Glucagon-like peptide 1 receptor (Homo sapiens), P43220 | HEK293 GLP-1R CRE-luciferase, luminescence, 24 h; GLP-1R form is constitutively active | Potency, µM (top dose mostly 38.3 µM), without a hit: at the top dose activity change, negative = inhibition, actives largely listed as inhibitors | 410,000 compounds, 1.6% hits | AID 624417, 2012; further: potency means the concentration at half of the fitted maximal effect; on the % scale 0 is the no-effect control and ±100 the full control effect; nearly all actives have a fitted effect of over 55% in size
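Inverse agonists were sought by their lowering of basal cAMP reporter luciferase output in HEK293 cells stably carrying constitutively active human GLP-1R, after 24 h compound treatment.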
p53 reactivation: qHTS assay for re-activators of p53 using a Luc reporter | H1299 p53-A138V BP100-luciferase reporter, luminescence, 24 h | 320,000 compounds, 0.063% hits | Potency, µM (titrated, usually from 92.2 µM), inactives show at the top dose activity change, positive = activation, actives largely listed as activators; further: potency means the concentration at half of the fitted maximal effect; % of control where 0% means no effect; nearly all actives have a fitted effect of over 45% in size
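p53-null H1299 cells stably carrying temperature-sensitive p53-A138V and a BP100-luciferase reporter were pinned with compounds (4-point, 1:5 series) and held 24 hrs at 37 deg C. Luminescence was read 10 min after detection reagent.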
GLP1R cytotox: qHTS of GLP-1 Receptor Inverse Agonists: Cytotox Screen. HEK293 cAMP-luciferase reporter cells, luminescence, 24 h. Potency, µM (titrated, usually from 38.3 µM), without a hit: at the highest dose activity change, negative = inhibition, most hits filed as inhibitors. 410,000 compounds, 0.13% hits. AID 624418, 2012;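 further: loss of luciferase light is scored as toxicity; potency means the concentration at half of the fitted maximal effect; on the % scale 0 is the no-effect control and ±100 the full control effect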
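Seeding density was 200 cells/uL; after overnight-length (12 h) culture, 23 nL compounds went on for 24 h at 37 °C. Readout used a luciferase detection reagent, luminescence taken after 12 min at room temperature.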
Active calls of the source: *; ? = inconclusive; · = not tested or not shown. Unless noted, the call rests on the fitted dose curve; in most records, active means well fitted curve in the direction sought with a large enough effect; inconclusive means small, poorly fitted or top-dose-only effect, or another doubt; inactive means no such curve, though single readings can be large; an effect the other way counts as inactive or inconclusive.

SMILES	LDHA block	ClpP mod	GLP1R ag	GLP1R inv ag	p53 reactivation	GLP1R cytotox
CCOC(=O)Cc1c(C)nc2c(-c3ccccc3)c(C)[nH]n2c1=O	2	28µM*	3%	0%	-5%	-15%
COc1ccccc1N(CC(=O)NCCSc1ccccc1)S(=O)(=O)c1ccccc1	-5	-2%	-1%	?	·	1%
CCCCn1c(O)c(N=Nc2ccccn2)c2ccccc21	5	-3%	4%	?	2%	-15%
CCOc1cc(CNCCO)cc(Br)c1OCc1ccccc1Cl	0	1%	-12%	?	-12%	?
O=C(Nc1ccc(Cl)cc1)NC1CCCC1Cc1ccco1 (centres undefined)	0	-1%	-7%	5.6µM*	4%	10%
O=C(c1ccccc1)N1N=C(c2ccccc2)CC1c1ccccc1[N+](=O)[O-] (centres undefined)	11	25µM*	6%	15%	0%	-19%
COc1ccccc1-c1nn2c(C(F)(F)F)nnc2s1	0	13µM*	-9%	0%	3%	3%
Cc1cc(NC(=O)c2cccn2-c2nnc(N3CCCCC3)s2)ccc1Br	4	?	·	10µM*	·	-11%
Clc1ccc2[nH]c3c(c2c1)CNCC3	-10	-1%	-1%	10µM*	-10%	-2%
Cn1c2ccc(F)cc2c2ncn(Cc3ccco3)c(=O)c21	-5	25µM*	?	122%	-5%	6%
CCNC(=O)NC(=O)C(C)N(C)CC(=O)Nc1cccc2ccccc12 (centres undefined)	-33*	·	·	·	·	·
CCc1ccc(CNCC(O)c2ccccc2)cc1 (centres undefined)	2	·	·	·	·	·
CCCOCc1ccc(O)c2ncccc12	10	·	5%	?	18%	-21%
CC(NC(=O)COC(=O)C12CC3CC(CC(O)(C3)C1)C2)c1ccccc1 (centres undefined)	0	3%	8%	6%	0%	-2%
Cc1oc(-c2ccc(C(=O)N(C)Cc3ccccc3)cc2)nc1CN1CCc2ccccc21	-5	-5%	13%	11µM*	·	0%
O=C1c2ccccc2C(=O)N1c1cccc2ncccc12	4	·	·	·	·	·
CC(C)C1C(=O)N(Cc2cn(Cc3ccco3)nn2)CCS(=O)(=O)N1Cc1ccc(-c2ccccc2)cc1 (centres undefined)	0	0%	-2%	?	·	6%
O=S(=O)(c1cccs1)N1CN(Cc2ccc(F)cc2)c2nc3ccccc3nc21	1	-3%	7%	?	-2%	6%
Nc1cccc(S(=O)(=O)N2CCN(S(=O)(=O)c3c(F)cccc3F)CC2)c1	0	·	·	·	·	·
Cc1ccc(-c2cn3ccc(C)cc3n2)cc1	-18	0%	·	?	·	-2%
O=[N+]([O-])c1ccc(O)c(/C=N/NC(=S)Nc2ccc(Cl)cc2Cl)c1	3	·	0%	2µM*	15%	-28%
CC(=O)NCCn1ccc2ccccc21	7	28µM*	-10%	1%	-13%	12%
O=C(Nc1ccc(C(=O)N2CCOCC2)cc1)Nc1cccc(Cl)c1	-1	2%	6%	?	?	-19%
COc1cc(C(=O)Oc2ccccc2/C=N/NC(=O)c2ccc(Cl)cc2Cl)cc(OC)c1OC	-1	-7%	2%	2.2µM*	?	-35%
CCOc1ccc(N2C(=O)c3[nH]nc(-c4ccccc4)c3C2c2ccc(O)c(OC)c2)cc1 (centres undefined)	6	-7%	·	8%	·	-20%
SMILES	LDHA block	ClpP mod	GLP1R ag	GLP1R inv ag	p53 reactivation	GLP1R cytotox
CN(C)c1cccc(N(C)C)c1CNC(=O)NC(=O)c1c(F)cccc1F	3	1%	-4%	10µM*	-2%	2%
O=C(c1ccco1)N1CCN(CCOCCOc2cccc3ccccc23)CC1	1	-2%	3%	0%	0%	-5%
Cc1cc(N2CCCCC2)nc2ccc(NC(=O)c3ccc(Br)o3)cc12	-1	-7%	-7%	2.8µM*	2%	?
CC1(C)CC(=O)C2=C(C1)Nc1cc3c(cc1C2c1ccc(F)cc1)OCO3 (centres undefined)	-3	32µM*	-13%	?	20%	62%
O=C(COc1ccc(-c2nnc(N3CCCCC3)c3ccccc23)cc1)N1CCCCC1	2	-3%	2%	10µM*	18%	0%
Cc1c(Br)cc(C(=O)NCCCN2CCOCC2)c(C)c1C	-3	16µM*	15%	-21%	-1%	0%
CCOc1cc(S(=O)(=O)NCCc2cccc(C)c2)c(OCC)cc1-n1cnnn1	0	32µM*	15%	-1%	-9%	?
COc1ccc(C(=O)NC2CCCCCC2)cc1S(=O)(=O)N1CCOCC1	8	25µM*	9%	6%	-3%	5%
O=c1ccc2ccc(O[C@@H]3O[C@H](CO[C@@H]4OC[C@](O)(CO)[C@H]4O)[C@@H](O)[C@H](O)[C@H]3O)cc2o1	1	-1%	11%	6%	-11%	0%
COc1ccccc1NC(=O)CSC1=NC(=O)C(NC(C)=O)C(=O)N1 (centres undefined)	-4	28µM*	-4%	35%	2%	22%
COc1ccc(C(CNC(=O)c2[nH]c(C)c(C(C)=O)c2C)N2CCOCC2)cc1 (centres undefined)	-3	0%	7%	-2%	2%	-27%
Cc1ccc(NC(=O)CN2CCC(Cc3ccccc3)CC2)cc1S(=O)(=O)N(C)C	-18	-1%	-3%	8.9µM*	5%	-13%
COc1ccc(CC(=O)Nc2ccc3nc(Nc4cccc(Cl)c4)cc(C)c3c2)cc1OC	6	4%	-7%	?	·	-2%
CCC(CCNC(=O)c1ccccc1)(CCNC(=O)c1ccccc1)[N+](=O)[O-]	-6	1%	7%	-23%	·	-5%
